According to PubChem BioAssay AID2620 (National Center for Advancing Translational Sciences (NCATS), 2010):
Results filed as inconclusive are left out. Active and inactive are the calls of the source. The call rests on the fitted dose curve; in most records, active means well fitted curve in the direction sought with a large enough effect; inconclusive means small, poorly fitted or top-dose-only effect, or another doubt; inactive means no such curve, though single readings can be large or run the other way.

Target: Pyruvate kinase PKM (Homo sapiens) (UniProt P14618)
Experiment: Secondary LDH Assay for Activators of Human Pyruvate Kinase M1 Isoform: for Probe SAR
Summary of the method: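 10 nM hPK-M1 coupled to 1 uM LDH, with 0.1 mM PEP, 4.0 mM ADP, 0.2 mM NADH, 50 mM Tris pH 8.0, 200 mM KCl, 15 mM MgCl2 (final). NADH fluorescence depletion followed kinetically 3-6 min; initial rates normalized to uninhibited controls.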

Chain of Pyruvate kinase PKM (Homo sapiens) (P14618 whole entry, looked up, canonical isoform): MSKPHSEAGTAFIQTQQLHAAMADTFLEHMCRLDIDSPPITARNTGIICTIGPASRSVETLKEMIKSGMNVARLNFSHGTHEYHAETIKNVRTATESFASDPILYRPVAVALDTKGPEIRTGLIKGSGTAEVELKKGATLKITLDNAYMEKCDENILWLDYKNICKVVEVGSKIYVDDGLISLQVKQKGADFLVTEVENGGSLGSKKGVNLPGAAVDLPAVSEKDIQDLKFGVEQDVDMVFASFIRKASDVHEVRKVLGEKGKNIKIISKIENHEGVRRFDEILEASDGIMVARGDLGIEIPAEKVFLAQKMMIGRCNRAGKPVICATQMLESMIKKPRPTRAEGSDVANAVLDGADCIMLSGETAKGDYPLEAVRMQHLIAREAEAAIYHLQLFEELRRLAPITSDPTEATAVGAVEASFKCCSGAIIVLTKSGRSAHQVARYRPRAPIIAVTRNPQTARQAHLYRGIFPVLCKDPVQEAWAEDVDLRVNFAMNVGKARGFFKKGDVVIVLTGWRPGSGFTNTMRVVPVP

SMILES	outcome
Nc1cccc(S(=O)(=O)N2CCCN(S(=O)(=O)c3ccc4c(c3)OCCO4)CC2)c1	inactive
O=C1CCc2cc(S(=O)(=O)Nc3ccc4c(c3)OCCO4)ccc2N1	inactive
COc1ccc(S(=O)(=O)Nc2ccc(C)c(C)c2)cc1	inactive
O=C1c2ccccc2C(=O)N1c1cccc2ncccc12	inactive
Cc1ccc2nc(-c3ccc(C)o3)c(NC3CCCC3)n2c1	inactive
O=C1c2ccccc2C(=O)N1Cc1ccncc1	inactive
O=C1CCc2cc(S(=O)(=O)Nc3ccc(Cl)c(Cl)c3)c(F)cc2N1	inactive
O=C1c2ccccc2C(=O)N1c1cccnc1	inactive
O=C1CCc2cc(S(=O)(=O)NCc3ccccc3)ccc2N1	inactive
Cc1ccc(-c2nc3ccc(Cl)cn3c2Nc2ccccc2)o1	inactive
Cc1ccc(NS(=O)(=O)c2cc3c(cc2-c2cn[nH]c2)NC(=O)CO3)cc1C	inactive
